According to PubChem BioAssay AID710 (SRMLSC, 2007):
Hit rate of the full screen: of about 98,000 compounds, about 150 (0.15%) were called active. What follows is part of a selection rich in actives, with near analogues and random picks from the rest. Unmarked numbers belong to inactive results.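 How the source made its calls: active means growth inhibition above about 50% at one test dose (limit read from the data); inactive means the rest.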

Test: antibacterial activity against E. coli BW25113 – strain BW25113, expanded library, OD600, primary screen (AID 710);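 further: growth measured after 20 h incubation at 37 °C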
Settings: OD600 absorbance, at 100 µM, active compounds read high

Structure (SMILES) | growth inhibition
Cc1cccc(NC(=O)C(C)N2C(=O)C3C4CC(C(Br)C4Br)C3C2=O)c1 (configuration not stated) | 7%
S=c1[nH]nc2c3c4c(sc3ncn12)CCCC4 | 1%
CCCCn1c(=S)[nH]c2cc(S(=O)(=O)N3CCCCC3)ccc21 | 2%
C=CCOC(=O)C1=C(C)NC(C)=C(C(=O)OCC=C)C1c1cccs1 | 5%
Cc1cccn2c(=O)c(/C=C(\C#N)S(=O)(=O)c3ccc(Cl)cc3)c(N3CCC(C(N)=O)CC3)nc12 | 0%
Cc1ccc(C2CC2C(=O)NN)cc1 (configuration not stated) | -12%
CCN(CC)C(=O)CSC1c2ccccc2C(=O)N1c1ccccc1 (configuration not stated) | 1%
CC(=O)c1ccc2c(c1)c1ccccc1n2CC(C)C | -1%
C=CCOC(=O)C1=C(C)NC(SCC(=O)OCC)=C(C#N)C1c1ccc(C)cc1 (configuration not stated) | -10%
COc1ccc(/C=C2\CCCC3C2=NN(C(=O)c2scnc2C)C3c2ccc(OC)cc2)cc1 (configuration not stated) | -16%
COc1ccccc1N(C)S(=O)(=O)c1ccc(C(=O)N2CCC(C(N)=O)CC2)cc1 | 3%
CCOc1ccc(C(=O)NC(C(=O)NCc2ccccn2)C(C)C)cc1 (configuration not stated) | -6%
COc1ccc(-c2nn(C)c(=O)c3ccccc23)cc1NC(=O)COc1ccccc1 | 2%
COc1ccc([N+](=O)[O-])cc1C1NN=C(c2cccc3ccccc23)S1 (configuration not stated) | 3%
CSc1ccccc1C(=O)Nc1cccc(C(C)=O)c1 | -4%
CC(C)C(=O)Nc1cccc(NC(=S)NC(=O)C(c2ccccc2)c2ccccc2)c1 | -13%
Cc1cc(C)c2c(-n3cccc3)c(C(=O)NNS(=O)(=O)c3ccc(F)cc3)sc2n1 | 16%
CN(C(=O)CC(NC(=O)c1ccccc1)(c1ccccc1)c1ccccc1)c1ccccc1 | -17%
N#C/C(=C1/CCCN1)c1ccccn1 | 3%
CCOC(=O)C(=CNc1cccc(C)n1)C(=O)OCC | -6%
COc1ccc(-c2cn(-c3ccc(C)cc3)c(=O)n2CC(=O)Nc2ccc(OC)c(OC)c2)cc1 | -4%
c1ccc(COc2ccccc2CNCc2cccnc2)cc1 | 3%
Cc1nn(C)c(Oc2ccc(Cl)cc2)c1C=O | -1%
Cc1ccc(Oc2ccc3c(c2)C(=O)N(c2cccc4cccnc24)C3=O)cc1 | 3%
Cc1ccc(-c2nc3ccccc3[nH]2)cc1NC(=O)c1sc2ccccc2c1Cl | -18%

Structure (SMILES) | growth inhibition
CC12c3ccccc3C(c3ccccc31)C1C(=O)N(Cc3cccnc3)C(=O)C12 (configuration not stated) | -1%
COC(=O)c1ccc(NC(=O)c2ccccc2NS(=O)(=O)c2ccccc2)cc1 | 4%
CN(Cc1nc2ccccc2c(=O)[nH]1)Cc1cc(=O)oc2ccc3ccccc3c12 | -4%
Cc1ccc(C(c2nnnn2CS(=O)(=O)c2ccc(C)cc2)N2CCC(C)CC2)cc1 (configuration not stated) | -1%
COC(=O)C1=C(Nc2ccc(OC)cc2)C=C(C)C(C(=O)OC)C1c1ccc(C)cc1 (configuration not stated) | -13%
C=CCn1c(-c2ccc3[nH]c(C)c(C)c3c2)n[nH]c1=S | 2%
CC(C)(C)Cc1nnc(NC(=O)c2cc(-c3ccccc3)nc3ccccc23)s1 | -12%
CCCOc1ccc(C2NC(=O)NC(c3ccccc3)=C2C(C)=O)cc1OCC (configuration not stated) | -2%
Cc1ccc(Cc2c(C)nc3nc(SCC(=O)NCCN4CCOCC4)nn3c2C)cc1 | -9%
CCOC(=O)c1nc(C)n(-c2ccc(Cl)cc2Cl)n1 | 8%
O=C(CN(c1ccccc1)S(=O)(=O)c1ccc(Cl)cc1)Nc1ccccc1C(=O)N1CCCC1 | -17%
CCCCNC(=O)OC(C)CNC(=O)OC (configuration not stated) | 10%
COc1cc(/C=C2\SC(=S)N(Nc3ncc(C(F)(F)F)cc3Cl)C2=O)cc(OC)c1OC | -7%
O=C(N/N=C/C=C/c1ccccc1)C1CC1(c1ccccc1)c1ccccc1 (configuration not stated) | -15%
O=C1/C(=C/c2cccs2)CCc2ccccc21 | 7%
COc1cc(CNCc2cccs2)cc(Br)c1OC | 5%
O=C(CSc1nnc(-c2cccs2)n1Cc1ccccc1)N1CCc2ccccc2C1 | -18%
CN=C1S/C(=C\c2ccc(Sc3ccc(Cl)cc3)o2)C(=O)N1C | -20%
CCOC(=O)c1cc2c(ccn2C)n1CC(=O)N1CCC(C)CC1 | -6%
O=C(/C=C/NNC(=O)c1cccc(Br)c1)c1ccccc1 | -3%
Cc1ccc(NC(=S)NC2CCCC2)cc1 | 10%
O/N=C1\CC2(Cc3nonc31)OCCO2 | -4%
CCCC(=O)Nc1nc2ccc(NC(=O)c3cccnc3)cc2s1 | 8%
Cc1ccc(N(CC(=O)Nc2cccc(N(C)S(C)(=O)=O)c2)S(C)(=O)=O)cc1 | -5%
O=C(Cc1ccccc1)N/N=C/c1ccc(Cl)cc1Cl | 1%

Structure (SMILES) | growth inhibition
CCCCNc1ccc(C(=O)Nc2cccc(C)n2)cc1[N+](=O)[O-] | 4%
NC(N)=N/N=C/c1ccc(OCc2ccc(Cl)cc2Cl)cc1 | 97% (active)
CCOc1ccc(S(=O)(=O)Nc2ccc(S(=O)(=O)Nc3cc(OC)ccc3OC)cc2)cc1 | -6%
COc1cccc(NC(=O)c2nn(C34CC5CC(CC(C5)C3)C4)cc2[N+](=O)[O-])c1 | -6%
Cc1ccc(S(=O)(=O)N2CCC(C(=O)NCC3CCCO3)CC2)cc1 (configuration not stated) | -7%
COc1cccc(N(CC(=O)NCCSc2ccccn2)S(C)(=O)=O)c1 | -2%
C=CCN(C(=O)Cn1ncc2c1-c1cc(C)ccc1OC2)c1ccccc1 | 5%
CCOc1ccc(S(=O)(=O)Nc2nc3cc(OC)ccc3s2)cc1 | -6%
O=C(CC(O)(C(F)(F)F)C(F)(F)F)Nc1ccc(Cl)c(Cl)c1 | 88% (active)
O=C(Nc1ccc2nc3n(c(=O)c2c1)CCCCC3)c1ccccc1Cl | -6%
CCC(=O)Nc1ccc(S(=O)(=O)NCC2CCCO2)cc1 (configuration not stated) | 3%
CCOCCOCCC(C(=O)O)P(=O)(c1ccccc1)c1ccccc1 (configuration not stated) | 7%
CNC(=S)NNC(=O)c1sccc1OCc1ccccc1 | -7%
O=C(CCN1c2ccccc2Sc2ccccc21)Nc1ccccc1 | -21%
CCCCNC(=O)C1CCCN(S(=O)(=O)c2ccc(S(=O)(=O)NCC(C)C)cc2)C1 (configuration not stated) | -1%
CCc1nnc(NC(=O)CCC(=O)NCc2ccccc2OC)s1 | -2%
CC1(C)C2CCC1(C)C(OC(=O)CCn1ccnc1)C2 (configuration not stated) | 6%
CCCNC(=O)c1ccccc1NC(=O)CSCc1ccc(OC)cc1 | 0%
Cc1nnc(NC(=O)Nc2ccc(Cl)c(Cl)c2)s1 | -9%
Cc1ccc(CNC(=O)C2CC(c3ccccc3[N+](=O)[O-])=NO2)o1 (configuration not stated) | 0%
CCNc1nc(N)nc(-c2cc(Cl)ccc2OC)n1 | 4%
CC(=O)c1c(C)n([O-])c2ccccc2[n+]1=O | 100% (active)
CC(C)NC(=O)C(=O)N/N=C/c1ccco1 | 0%
O=C(Nc1cccc(Cl)c1)Nc1nnc(-c2ccccc2)o1 | 2%
COC(=O)[C@@H](NC(=O)Nc1cc(Cl)ccc1C)C(C)C | 2%

Structure (SMILES) | growth inhibition
O=C(CN1CCSCC1)N/N=C/c1ccc(F)cc1 | 2%
O=C(NC1(C(F)(F)F)NC(=O)N(Cc2cccnc2)C1=O)c1ccccc1Cl (configuration not stated) | -1%
COC(=O)C(NC(=O)c1ccc(OC)cc1)(Nc1ncc(S(=O)(=O)c2ccc([N+](=O)[O-])cc2)s1)C(F)(F)F (configuration not stated) | -3%
CN1C2CCC1/C(=C\c1ccccc1Cl)C(=O)/C2=C\c1ccccc1Cl | -3%
FC(F)(F)c1ccc2nnc(-c3c(Cl)cccc3Cl)n2c1 | -2%
COC(=O)CNS(=O)(=O)c1ccc(Cc2ccc(S(=O)(=O)NCC(=O)OC)cc2)cc1 | 50% (active)
CN(C)c1nc(N)nc(CSc2ccccn2)n1 | -1%
Cc1cccc(NC(=O)/C(=C\c2ccco2)NC(=O)c2ccccc2)c1 | -2%
Cc1cc(NC(=O)CS(=O)(=O)c2cn(C)c3ccccc23)no1 | 0%
Cc1ccc(Sc2cc(N3CCOCC3)nc(-c3ccccc3)n2)cc1 | -9%
CSCCC(C(=O)NC1=NCCS1)N1C(=O)c2ccccc2C1=O (configuration not stated) | -1%
Cn1ncc(Br)c1C(=O)NCc1cccs1 | 5%
COc1ccc(Nc2nc(-c3ccccc3)cs2)cc1 | -6%
CCN(CC)S(=O)(=O)c1ccc(N(C)Cc2ccc(C(F)(F)F)cc2)nc1 | -2%
N=c1c2c(-c3ccccc3)c(-c3ccccc3)n(Cc3ccccc3)c2ncn1CCCO | 13%
N/C(=N\OC(=O)Nc1ccc(Cl)c(Cl)c1)c1ncc(C(F)(F)F)cc1Cl | 8%
Cc1cc2c(cc1C)N(C(=O)CN1C(=O)c3ccccc3C1=O)C(C)(C)c1ssc(=S)c1-2 | -26%
ON=C1/C(=N\O)CC2(C/C1=N/O)OCCO2 | 57% (active)
CCOc1ccc(N=C2NC(=O)S/C2=C\c2ccc(O)cc2)cc1 | -8%
O=C(Nc1nnc(-c2ccc(Cl)cc2)o1)c1ccccc1Br | 57% (active)
COc1ccccc1NC(=O)COc1ccc(C(=O)OCC(=O)N(C(C)C)C(C)C)cc1OC | -6%
CCCCCOC(=O)c1ccc(N2C(=O)C3C4C=CC(C4)C3C2=O)cc1 (configuration not stated) | -5%
